{"source": "PubChem BioAssay (NCI)", "note": "About 83,000 compounds went through this panel and 20% of them were active in at least one assay; those are over-represented in the sample as a whole.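 Plates (96-well) were seeded with cells, treated with compound at one concentration, and incubated for 48 hours before percent growth was determined.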 Values without a mark were called inactive. Activity calls are given as the source filed them. The calls were made as follows: active = growth percent below 10; inactive = the rest."}
{"test_system": "SW-620 colon", "assay": "NCI-60 one-dose screen, 48 h (100 = growth as untreated, 0 = no growth, -100 = all killed)", "details": "10 µM unless noted"}
{"smiles": "CCCCCN1C=C/C(=C\\C(=O)N(C)c2ccc(Oc3ccccc3)cc2)c2ccccc21", "growth": "84.3%"}
{"smiles": "CNC(=O)c1cncc(Cn2nc(C)c(NC(=O)c3ccc(COc4ccc(C(F)(F)F)cc4C)cc3)c2C)c1", "growth": "102%"}
{"smiles": "Nc1c(C(=O)Nc2ccnc3ccccc23)sc2nc3c(cc12)CN(Cc1ccccc1)CC3", "growth": "95.3%"}
{"smiles": "CC1=C(C(=O)/C=C/c2ccc(N(C)C)cc2)C(c2ccccc2)NC(=S)N1", "note": "(configuration not stated)", "growth": "98.8%"}
{"smiles": "Nc1nc(Nc2ccccc2SSc2ccccc2Nc2nc(N)nc(-c3cccs3)n2)nc(-c2ccsc2)n1", "growth": "80.4%"}
{"smiles": "COc1cc2c(cc1OC)C(=O)/C(=C/c1cc(C)c(O)c(C)c1)S2", "growth": "33.4%"}
{"smiles": "COc1cc2c(=O)n(CCCN(C)C)c3c4cc5c(cc4ccc3c2cc1OC)OCO5", "growth": "38.6%"}
{"smiles": "CCN(CC)CC[n+]1cc2cc(OC)c(OC)cc2c2ccc3cc4c(cc3c21)OCO4", "growth": "9.98% (active)"}
{"smiles": "O=C(Nc1ccc(NC(=O)c2cc(=O)[nH]c3ccccc23)cc1)Nc1cccc(Cl)c1", "growth": "89.9%"}
{"smiles": "COc1ccc(/C=C2\\Oc3cc(OCCCN4CCCCC4)ccc3C2=O)cc1OC", "growth": "85%"}
{"smiles": "Cc1nc(N)nc(N[C@@H](C)c2nc3cccc(NCc4ccc(C(=O)NO)cc4)c3c(=O)n2-c2ccccc2)n1", "growth": "49.5%"}
{"smiles": "Cc1ccc(/C=N/NC(=O)CSc2nc3ccccc3c(=O)n2Cc2ccc(S(N)(=O)=O)cc2)cc1", "growth": "94%"}
{"smiles": "COc1cc(/C(C)=C(\\c2ccc(Cl)cc2)c2ccc(OCCN3CCCC3)cc2)ccc1F", "growth": "43.2%"}
{"smiles": "COc1cc2nc(-c3ccc(Cl)cc3)cc(OCCCN3CCOCC3)c2cc1OC", "growth": "65%"}
{"smiles": "COc1ccc(NC(N)=NCCCOc2ccc(F)cc2)cc1", "growth": "88.6%"}
{"smiles": "COC(=O)CNC(=O)[C@]12CCC(C)(C)C[C@H]1C1=CC[C@@H]3[C@@]4(C)Cc5c([nH]c6ccccc56)C(C)(C)[C@@H]4CC[C@@]3(C)[C@]1(C)CC2", "growth": "88.8%"}
{"smiles": "C[C@H]1[C@H](C)CC[C@]2(C(=O)Nc3ccc4ncccc4c3)CC[C@]3(C)C(=CC[C@@H]4[C@@]5(C)CCCNC(C)(C)[C@@H]5CC[C@]43C)[C@H]12", "growth": "-83.9% (active)"}
{"smiles": "COc1cc(NC(C)CCCNC(=O)CCC(=O)NCCCNCCCCCCCCCCNCCCNC(=O)CCC(=O)NCCCC(C)Nc2cc(OC)cc3cccnc23)c2ncccc2c1", "note": "(configuration not stated)", "growth": "73.4% [8 µM]"}
{"smiles": "CCCCCN1C=C/C(=C\\C(=O)n2ccc3ccccc32)c2ccccc21", "growth": "85.2%"}
{"smiles": "Cc1cc2nc3c4ccc(Br)cc4n(CCN(C)C)c3nc2cc1C", "growth": "0.693% (active)"}
{"smiles": "CC1(C)CC(=O)C2=C(C1)N(c1ccc(F)cc1F)C(N)=C(C#N)C2c1cc(Br)ccc1F", "note": "(configuration not stated)", "growth": "89.6%"}
{"smiles": "C[C@H]1[C@H](C)CC[C@]2(C(=O)NCC#CCN3CCN(C)CC3)CC[C@]3(C)C(=CC[C@@H]4[C@@]5(C)Cc6c([nH]c7ccccc67)C(C)(C)[C@@H]5CC[C@]43C)[C@H]12", "growth": "57.5%"}
{"smiles": "COc1cc2nc(-c3ccc(C(F)(F)F)cc3)cc(OCCCN3CCOCC3)c2cc1OC", "growth": "25.9%"}
{"smiles": "O=C1c2c(c3c4cccc(F)c4[nH]c3c3ccc4ccccc4c23)C(=O)N1O", "growth": "31.2%"}
{"smiles": "O=C1OC(Cc2ccccc2)C1c1ccccc1", "note": "(configuration not stated)", "growth": "107%"}
{"smiles": "COc1cccc(/C=N/NC(=O)c2cnn3c2NC(c2ccccc2)C3)c1Oc1ccccc1", "note": "(configuration not stated)", "growth": "65.6%"}
{"smiles": "COc1ccc(NC(=O)c2cc(NCc3cc(O)ccc3O)ccc2O)cc1", "growth": "100%"}
{"smiles": "COc1cc2nc(-c3ccc(Cl)cc3)cc(OCCCN3CCCC3)c2cc1OC", "growth": "30.4%"}
{"smiles": "COc1ccc(C/C(=C(\\C)c2ccc(OCCN3CCCC3)cc2)c2ccc(OCCN3CCCC3)cc2)cc1", "growth": "-35.4% (active)"}
{"smiles": "COc1cc(NC(C)CCCNC(=O)CCC(=O)NCCCNCCCCCCCCNCCCNC(=O)CCC(=O)NCCCC(C)Nc2cc(OC)cc3cccnc23)c2ncccc2c1", "note": "(configuration not stated)", "growth": "78%"}
{"smiles": "COc1ccc(Cc2cnc(NC(=O)c3ccc4c(c3)OCCO4)s2)cc1", "growth": "31.4%"}
{"smiles": "CC(=O)N1c2ccccc2NC2=C(C(=O)NC2(C)C)C1c1ccco1", "note": "(configuration not stated)", "growth": "81.1%"}
{"smiles": "O=S(=O)(NCCNc1nccc(-c2c(-c3cccc(F)c3)nc3sccn23)n1)c1ccc(Cl)cc1", "growth": "59.6%"}
{"smiles": "CC(Sc1nc2sc3c(c2c(=O)n1-c1ccc(Cl)cc1)CCCC3)C(=O)Nc1nc(-c2ccc(Br)cc2)cs1", "note": "(configuration not stated)", "growth": "104%"}
{"smiles": "C[C@@H](Nc1ncnc2ccc(-c3cnc(N)nc3)cc12)c1ccc(F)cc1", "growth": "95.8%"}
{"smiles": "CC1(C)CC[C@]23CC[C@]4(C)[C@H](CC[C@@H]5[C@@]6(C)CCCNC(C)(C)[C@@H]6CC[C@]54C)[C@H]2[C@H]1OC3", "growth": "-71.9% (active)"}
{"smiles": "COc1ccc(C(=O)c2nc3ccccc3n2CC(=O)c2ccc(Cl)cc2)cc1", "growth": "15.8%"}
